Source: the supplement of paper PMC11732987, “Enantioselective OTUD7B fragment discovery through chemoproteomics screening and high-throughput optimisation” (Communications Chemistry, 2025)

Tests used:
Assay in all cases: log2 ratio of Biotin-Ahx-Ub-VS probe labelling (fragment/DMSO); higher = less target engagement (more negative = stronger competition), active = hit call of the paper (q ≤ 0.05, log2 ratio ≤ -1)
Conditions in all cases: compound concentration: 200 uM; treatment time: 3 h
USP42 = target: T1, USP42 (UniProt Q9H9J4)
T1 sequence (whole entry): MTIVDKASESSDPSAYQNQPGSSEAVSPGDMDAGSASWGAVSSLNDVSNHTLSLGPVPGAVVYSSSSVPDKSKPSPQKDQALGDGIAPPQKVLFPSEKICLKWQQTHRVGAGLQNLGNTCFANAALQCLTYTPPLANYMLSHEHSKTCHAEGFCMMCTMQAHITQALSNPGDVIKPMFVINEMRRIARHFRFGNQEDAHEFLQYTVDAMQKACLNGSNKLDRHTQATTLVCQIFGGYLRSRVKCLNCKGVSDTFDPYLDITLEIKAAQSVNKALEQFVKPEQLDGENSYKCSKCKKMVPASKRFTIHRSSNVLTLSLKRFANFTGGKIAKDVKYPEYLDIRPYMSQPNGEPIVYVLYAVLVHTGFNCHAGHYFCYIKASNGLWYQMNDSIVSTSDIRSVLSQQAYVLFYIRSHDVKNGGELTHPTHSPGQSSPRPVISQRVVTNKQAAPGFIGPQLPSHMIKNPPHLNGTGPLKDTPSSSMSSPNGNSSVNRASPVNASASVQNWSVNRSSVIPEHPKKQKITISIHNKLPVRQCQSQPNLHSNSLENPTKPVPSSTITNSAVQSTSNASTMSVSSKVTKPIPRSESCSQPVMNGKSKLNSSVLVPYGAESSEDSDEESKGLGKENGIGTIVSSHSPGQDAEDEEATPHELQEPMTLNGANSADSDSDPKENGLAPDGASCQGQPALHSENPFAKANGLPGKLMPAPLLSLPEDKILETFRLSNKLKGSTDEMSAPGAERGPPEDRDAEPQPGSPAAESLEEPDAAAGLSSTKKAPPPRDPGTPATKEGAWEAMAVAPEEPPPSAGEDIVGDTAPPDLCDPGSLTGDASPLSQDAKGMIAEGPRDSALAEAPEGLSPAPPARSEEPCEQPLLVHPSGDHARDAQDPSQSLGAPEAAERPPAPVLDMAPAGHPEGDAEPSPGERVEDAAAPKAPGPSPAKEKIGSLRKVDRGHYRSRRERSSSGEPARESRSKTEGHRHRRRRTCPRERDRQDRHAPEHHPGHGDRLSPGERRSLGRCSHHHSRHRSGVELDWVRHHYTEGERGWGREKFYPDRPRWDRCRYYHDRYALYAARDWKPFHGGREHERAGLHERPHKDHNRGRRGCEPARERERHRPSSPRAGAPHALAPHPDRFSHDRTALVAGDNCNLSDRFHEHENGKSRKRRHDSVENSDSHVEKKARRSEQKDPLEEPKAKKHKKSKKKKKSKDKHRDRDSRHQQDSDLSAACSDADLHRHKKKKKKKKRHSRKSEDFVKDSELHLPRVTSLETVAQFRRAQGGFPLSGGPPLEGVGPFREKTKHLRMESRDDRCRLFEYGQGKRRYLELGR
In short: (§1)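 HEK293T lysate in Tris/CHAPS/IGEPAL buffer with protease inhibitors (495 µg per sample) was given fragment at 200 µM or vehicle for 3 h, in triplicate. It then received Biotin-Ahx-Ub-VS at 0.5 µM final for 1 h. Labelled DUBs were NeutrAvidin-enriched, digested with LysC and trypsin, and run by diaPASEF LC-MS/MS. Values are average log2 fragment/vehicle ratios by unpaired t-test on global-median-normalised Spectronaut quantities of proteins with ≥2 unique peptides.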

USP46 = USP46 (UniProt P62068)
In short: as §1

USP47 = target: T2, USP47 (UniProt Q96K76)
T2 sequence (whole entry): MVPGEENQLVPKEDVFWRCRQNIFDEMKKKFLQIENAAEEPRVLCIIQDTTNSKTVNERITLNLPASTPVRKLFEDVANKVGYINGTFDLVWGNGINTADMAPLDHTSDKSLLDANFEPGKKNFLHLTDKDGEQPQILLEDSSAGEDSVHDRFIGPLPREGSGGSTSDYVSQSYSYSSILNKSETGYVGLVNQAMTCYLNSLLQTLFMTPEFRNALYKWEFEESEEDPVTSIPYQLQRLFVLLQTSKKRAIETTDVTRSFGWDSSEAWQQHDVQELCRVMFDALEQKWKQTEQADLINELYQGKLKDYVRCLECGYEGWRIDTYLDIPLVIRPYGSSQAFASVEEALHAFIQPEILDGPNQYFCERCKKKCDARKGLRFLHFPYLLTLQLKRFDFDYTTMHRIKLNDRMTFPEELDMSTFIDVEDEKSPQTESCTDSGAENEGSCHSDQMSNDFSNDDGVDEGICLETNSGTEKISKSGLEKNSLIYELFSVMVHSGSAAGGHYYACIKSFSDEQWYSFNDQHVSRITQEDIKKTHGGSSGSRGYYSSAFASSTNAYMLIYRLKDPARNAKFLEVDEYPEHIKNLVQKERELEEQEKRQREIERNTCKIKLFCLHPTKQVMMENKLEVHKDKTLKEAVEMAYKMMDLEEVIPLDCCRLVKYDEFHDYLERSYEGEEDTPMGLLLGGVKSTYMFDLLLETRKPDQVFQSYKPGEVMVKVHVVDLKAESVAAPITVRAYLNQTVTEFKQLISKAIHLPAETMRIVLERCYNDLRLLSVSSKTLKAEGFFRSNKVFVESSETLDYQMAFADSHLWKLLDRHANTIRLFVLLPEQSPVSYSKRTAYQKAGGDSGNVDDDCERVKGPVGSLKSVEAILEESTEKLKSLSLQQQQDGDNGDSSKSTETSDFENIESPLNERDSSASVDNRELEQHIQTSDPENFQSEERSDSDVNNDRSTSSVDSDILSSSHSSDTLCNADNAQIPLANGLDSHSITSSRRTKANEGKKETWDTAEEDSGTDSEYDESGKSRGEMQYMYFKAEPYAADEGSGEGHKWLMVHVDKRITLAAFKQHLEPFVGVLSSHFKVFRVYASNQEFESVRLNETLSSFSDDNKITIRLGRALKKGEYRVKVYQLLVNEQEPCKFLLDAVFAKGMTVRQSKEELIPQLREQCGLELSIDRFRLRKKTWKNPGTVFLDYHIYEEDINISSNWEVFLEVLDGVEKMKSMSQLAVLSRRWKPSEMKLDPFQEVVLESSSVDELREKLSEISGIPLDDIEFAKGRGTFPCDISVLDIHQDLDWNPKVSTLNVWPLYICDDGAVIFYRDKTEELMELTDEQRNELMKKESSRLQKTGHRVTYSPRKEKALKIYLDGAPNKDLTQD
In short: as §1

USP48 = target: T3, USP48 (UniProt Q86UV5)
T3 sequence (whole entry): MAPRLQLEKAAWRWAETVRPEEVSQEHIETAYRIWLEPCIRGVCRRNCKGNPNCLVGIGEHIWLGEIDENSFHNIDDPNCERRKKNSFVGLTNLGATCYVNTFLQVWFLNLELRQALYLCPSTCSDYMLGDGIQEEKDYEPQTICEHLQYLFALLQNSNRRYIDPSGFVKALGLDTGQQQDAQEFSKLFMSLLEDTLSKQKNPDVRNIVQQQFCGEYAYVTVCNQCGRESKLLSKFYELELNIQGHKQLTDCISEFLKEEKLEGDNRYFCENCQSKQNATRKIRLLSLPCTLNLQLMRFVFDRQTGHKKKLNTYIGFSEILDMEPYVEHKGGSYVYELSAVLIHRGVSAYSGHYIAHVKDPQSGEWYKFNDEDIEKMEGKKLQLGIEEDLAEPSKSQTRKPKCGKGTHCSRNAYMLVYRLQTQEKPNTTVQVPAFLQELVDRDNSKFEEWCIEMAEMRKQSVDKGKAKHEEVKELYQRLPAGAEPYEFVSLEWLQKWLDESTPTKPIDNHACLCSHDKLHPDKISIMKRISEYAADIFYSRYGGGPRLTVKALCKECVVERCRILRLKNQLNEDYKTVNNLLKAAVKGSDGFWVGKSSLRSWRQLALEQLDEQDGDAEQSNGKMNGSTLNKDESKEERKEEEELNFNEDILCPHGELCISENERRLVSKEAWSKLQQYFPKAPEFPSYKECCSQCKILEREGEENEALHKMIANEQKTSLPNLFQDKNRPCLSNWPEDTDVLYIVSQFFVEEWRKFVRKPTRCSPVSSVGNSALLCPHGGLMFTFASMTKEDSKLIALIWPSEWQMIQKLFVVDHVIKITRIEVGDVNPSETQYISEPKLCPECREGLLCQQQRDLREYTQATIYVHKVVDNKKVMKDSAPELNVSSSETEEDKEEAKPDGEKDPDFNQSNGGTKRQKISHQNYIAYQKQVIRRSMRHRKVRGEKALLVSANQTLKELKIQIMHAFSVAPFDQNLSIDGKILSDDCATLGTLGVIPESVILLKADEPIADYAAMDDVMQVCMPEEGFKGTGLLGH
In short: as §1

USP5 = target: T4, USP5 (UniProt P45974)
T4 sequence (whole entry): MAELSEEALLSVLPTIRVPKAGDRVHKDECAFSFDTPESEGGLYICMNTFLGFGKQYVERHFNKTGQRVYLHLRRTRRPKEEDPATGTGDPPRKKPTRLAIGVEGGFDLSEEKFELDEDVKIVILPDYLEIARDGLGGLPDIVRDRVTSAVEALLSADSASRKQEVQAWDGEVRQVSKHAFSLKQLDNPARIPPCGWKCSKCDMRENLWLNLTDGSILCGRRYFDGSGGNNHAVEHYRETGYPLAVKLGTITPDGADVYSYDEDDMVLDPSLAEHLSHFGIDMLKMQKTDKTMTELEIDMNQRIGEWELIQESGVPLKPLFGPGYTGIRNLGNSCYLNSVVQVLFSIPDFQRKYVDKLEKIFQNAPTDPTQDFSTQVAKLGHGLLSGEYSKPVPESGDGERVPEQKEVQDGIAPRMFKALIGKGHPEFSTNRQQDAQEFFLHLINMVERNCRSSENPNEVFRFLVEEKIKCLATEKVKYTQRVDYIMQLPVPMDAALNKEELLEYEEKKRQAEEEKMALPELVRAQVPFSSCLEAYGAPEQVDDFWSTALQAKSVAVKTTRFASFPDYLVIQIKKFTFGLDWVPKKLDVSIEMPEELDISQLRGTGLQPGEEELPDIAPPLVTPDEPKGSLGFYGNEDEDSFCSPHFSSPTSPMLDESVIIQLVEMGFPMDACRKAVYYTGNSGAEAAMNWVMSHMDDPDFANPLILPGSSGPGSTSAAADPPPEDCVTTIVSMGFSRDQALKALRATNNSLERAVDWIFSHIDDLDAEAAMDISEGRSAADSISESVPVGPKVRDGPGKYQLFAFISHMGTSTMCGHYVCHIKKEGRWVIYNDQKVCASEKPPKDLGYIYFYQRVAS
In short: as §1

USP54 = USP54 (UniProt Q70EL1)
In short: as §1

USP7 = USP7 (UniProt Q93009)
In short: as §1

USP8 = target: T5, USP8 (UniProt P40818)
T5 sequence (whole entry): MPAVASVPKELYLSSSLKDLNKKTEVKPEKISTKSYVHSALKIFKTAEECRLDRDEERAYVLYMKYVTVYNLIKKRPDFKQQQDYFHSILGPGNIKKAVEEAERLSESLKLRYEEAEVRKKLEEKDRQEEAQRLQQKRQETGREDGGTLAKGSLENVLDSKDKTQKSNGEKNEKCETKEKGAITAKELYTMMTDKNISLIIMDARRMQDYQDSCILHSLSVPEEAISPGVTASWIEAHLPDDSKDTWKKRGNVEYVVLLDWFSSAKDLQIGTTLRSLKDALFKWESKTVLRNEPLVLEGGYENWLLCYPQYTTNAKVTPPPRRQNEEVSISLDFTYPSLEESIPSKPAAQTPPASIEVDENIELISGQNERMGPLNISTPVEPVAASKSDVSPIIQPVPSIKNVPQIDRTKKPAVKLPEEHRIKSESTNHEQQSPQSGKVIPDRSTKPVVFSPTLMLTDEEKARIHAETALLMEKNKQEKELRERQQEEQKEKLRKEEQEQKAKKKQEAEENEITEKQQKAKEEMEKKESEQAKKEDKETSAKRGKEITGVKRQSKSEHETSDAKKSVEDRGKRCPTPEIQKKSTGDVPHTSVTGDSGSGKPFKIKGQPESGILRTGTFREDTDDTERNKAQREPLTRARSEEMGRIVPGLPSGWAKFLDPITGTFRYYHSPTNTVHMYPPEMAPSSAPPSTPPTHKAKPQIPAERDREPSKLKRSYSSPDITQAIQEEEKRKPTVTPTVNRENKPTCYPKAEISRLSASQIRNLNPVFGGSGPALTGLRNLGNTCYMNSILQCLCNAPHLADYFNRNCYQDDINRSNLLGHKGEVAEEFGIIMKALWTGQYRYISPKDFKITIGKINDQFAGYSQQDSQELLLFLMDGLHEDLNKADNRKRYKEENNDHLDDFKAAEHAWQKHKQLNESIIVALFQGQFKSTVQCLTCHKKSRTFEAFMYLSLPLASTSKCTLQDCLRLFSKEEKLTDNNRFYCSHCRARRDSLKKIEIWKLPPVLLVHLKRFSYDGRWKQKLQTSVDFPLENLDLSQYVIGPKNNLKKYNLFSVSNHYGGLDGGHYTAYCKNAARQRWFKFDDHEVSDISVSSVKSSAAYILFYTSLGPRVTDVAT
In short: as §1

Measured: log2 ratio of Biotin-Ahx-Ub-VS probe labelling

USP7, sequence (Q93009 whole entry, looked up): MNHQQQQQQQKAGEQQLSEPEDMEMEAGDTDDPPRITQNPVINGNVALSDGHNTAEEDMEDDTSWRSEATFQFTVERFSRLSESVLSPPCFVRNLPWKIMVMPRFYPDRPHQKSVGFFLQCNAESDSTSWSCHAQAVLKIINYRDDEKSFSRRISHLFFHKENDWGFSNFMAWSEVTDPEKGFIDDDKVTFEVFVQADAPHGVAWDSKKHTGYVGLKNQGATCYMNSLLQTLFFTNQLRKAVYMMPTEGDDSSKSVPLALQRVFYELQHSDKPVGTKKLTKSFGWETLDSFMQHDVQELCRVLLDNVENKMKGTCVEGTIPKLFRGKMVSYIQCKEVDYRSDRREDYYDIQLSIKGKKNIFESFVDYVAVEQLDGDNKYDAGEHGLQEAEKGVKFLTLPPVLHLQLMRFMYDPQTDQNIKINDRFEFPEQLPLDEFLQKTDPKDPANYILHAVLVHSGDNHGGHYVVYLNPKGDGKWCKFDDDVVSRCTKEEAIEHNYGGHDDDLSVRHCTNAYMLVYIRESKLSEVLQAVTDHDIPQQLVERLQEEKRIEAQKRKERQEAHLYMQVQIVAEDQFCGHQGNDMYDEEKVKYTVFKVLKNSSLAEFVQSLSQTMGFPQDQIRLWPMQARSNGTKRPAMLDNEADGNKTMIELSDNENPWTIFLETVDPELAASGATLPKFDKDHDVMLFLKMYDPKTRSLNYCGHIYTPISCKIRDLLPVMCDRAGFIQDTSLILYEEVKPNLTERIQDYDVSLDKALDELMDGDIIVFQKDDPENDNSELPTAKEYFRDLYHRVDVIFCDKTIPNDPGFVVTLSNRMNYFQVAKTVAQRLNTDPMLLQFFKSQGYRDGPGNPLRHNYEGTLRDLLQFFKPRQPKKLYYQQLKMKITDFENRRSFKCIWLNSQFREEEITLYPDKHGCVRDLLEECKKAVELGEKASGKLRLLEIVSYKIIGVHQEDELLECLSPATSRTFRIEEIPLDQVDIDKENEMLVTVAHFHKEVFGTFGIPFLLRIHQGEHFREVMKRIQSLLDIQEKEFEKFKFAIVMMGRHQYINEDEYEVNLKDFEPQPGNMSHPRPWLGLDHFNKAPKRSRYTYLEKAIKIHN
USP54, sequence (Q70EL1 whole entry): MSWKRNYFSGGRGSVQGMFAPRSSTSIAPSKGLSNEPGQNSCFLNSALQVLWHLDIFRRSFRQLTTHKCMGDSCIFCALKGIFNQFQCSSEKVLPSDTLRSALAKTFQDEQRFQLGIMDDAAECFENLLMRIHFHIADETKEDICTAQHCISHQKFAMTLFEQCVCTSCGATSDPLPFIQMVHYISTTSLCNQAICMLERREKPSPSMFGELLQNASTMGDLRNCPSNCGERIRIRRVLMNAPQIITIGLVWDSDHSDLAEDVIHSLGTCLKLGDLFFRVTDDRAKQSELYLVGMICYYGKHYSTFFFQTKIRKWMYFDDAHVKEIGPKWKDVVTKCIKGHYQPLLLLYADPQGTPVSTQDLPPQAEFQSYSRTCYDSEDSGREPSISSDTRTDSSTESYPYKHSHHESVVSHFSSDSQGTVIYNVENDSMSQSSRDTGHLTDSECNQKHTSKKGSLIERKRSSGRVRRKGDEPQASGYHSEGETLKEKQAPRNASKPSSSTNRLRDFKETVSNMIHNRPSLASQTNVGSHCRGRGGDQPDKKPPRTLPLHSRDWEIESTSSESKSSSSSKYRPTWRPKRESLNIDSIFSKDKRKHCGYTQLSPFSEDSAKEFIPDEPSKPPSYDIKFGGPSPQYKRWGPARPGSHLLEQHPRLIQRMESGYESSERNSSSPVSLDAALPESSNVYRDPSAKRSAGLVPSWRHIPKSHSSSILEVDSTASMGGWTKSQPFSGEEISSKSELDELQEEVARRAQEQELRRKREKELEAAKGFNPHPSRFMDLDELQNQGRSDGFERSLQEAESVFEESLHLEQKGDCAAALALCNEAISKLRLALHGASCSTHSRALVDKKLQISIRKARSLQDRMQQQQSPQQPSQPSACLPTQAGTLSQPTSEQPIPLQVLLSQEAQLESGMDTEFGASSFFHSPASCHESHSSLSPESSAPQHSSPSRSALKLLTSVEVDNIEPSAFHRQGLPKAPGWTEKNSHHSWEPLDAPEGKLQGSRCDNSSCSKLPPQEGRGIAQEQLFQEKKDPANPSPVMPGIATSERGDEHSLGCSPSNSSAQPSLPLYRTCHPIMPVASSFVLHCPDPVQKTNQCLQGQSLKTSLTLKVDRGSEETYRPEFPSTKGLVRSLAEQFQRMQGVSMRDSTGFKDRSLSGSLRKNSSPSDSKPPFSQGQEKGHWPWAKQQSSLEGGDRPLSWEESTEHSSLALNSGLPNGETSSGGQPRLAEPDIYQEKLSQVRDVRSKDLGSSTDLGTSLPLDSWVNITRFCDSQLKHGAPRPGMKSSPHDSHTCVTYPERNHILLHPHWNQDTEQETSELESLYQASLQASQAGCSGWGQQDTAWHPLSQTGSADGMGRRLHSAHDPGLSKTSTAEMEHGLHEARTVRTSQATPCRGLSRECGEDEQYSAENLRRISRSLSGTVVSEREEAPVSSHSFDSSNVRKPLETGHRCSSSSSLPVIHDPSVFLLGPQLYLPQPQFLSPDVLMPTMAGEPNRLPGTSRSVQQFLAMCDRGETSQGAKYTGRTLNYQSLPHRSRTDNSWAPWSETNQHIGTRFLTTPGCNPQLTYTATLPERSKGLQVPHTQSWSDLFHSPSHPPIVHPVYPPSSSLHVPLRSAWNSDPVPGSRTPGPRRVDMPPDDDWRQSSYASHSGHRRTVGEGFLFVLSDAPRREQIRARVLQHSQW
USP46, sequence (P62068 whole entry): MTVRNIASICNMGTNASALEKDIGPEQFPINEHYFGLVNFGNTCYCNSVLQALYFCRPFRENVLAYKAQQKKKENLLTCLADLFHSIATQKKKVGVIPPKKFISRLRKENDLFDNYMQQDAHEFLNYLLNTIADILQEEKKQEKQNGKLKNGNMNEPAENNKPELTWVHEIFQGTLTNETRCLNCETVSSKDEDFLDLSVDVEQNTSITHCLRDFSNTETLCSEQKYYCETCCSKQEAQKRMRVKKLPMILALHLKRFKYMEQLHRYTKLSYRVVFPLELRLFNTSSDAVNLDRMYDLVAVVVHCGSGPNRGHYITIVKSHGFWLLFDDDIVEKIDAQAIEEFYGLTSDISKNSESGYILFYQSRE

Cc1ncc2c(n1)CCN(C(=O)CCl)C2
inactive: USP42 0.492 | USP46 -0.138 | USP47 0.296 | USP48 -0.0668 | USP5 -0.217 | USP54 -0.303 | USP7 -0.49 | USP8 -0.102
